The results in this text go back to PubChem BioAssay.

The structures appear in SMILES notation. A number with no mark means an inactive call.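 The calls were made as follows: active = viability increase at or above a cutoff of the median across tested compounds plus 3 SD (cut at about 8.5% in these data, passing the limit was not always enough); inconclusive = some gains above the cutoff, reason not given; inactive = the rest.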

The nature of this assay: doxorubicin toxicity protection in MRP-1 cells – H69AR cells, CellTiter-Glo, duplicate, MRP-1 activator project, pilot screen (AID 807).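 Also: compound pretreatment 18-22 h then 72 h combined with doxorubicin; 0% = doxorubicin alone and 100% = vehicle without doxorubicin.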 The note with it: H69AR viability with doxorubicin, CellTiter-Glo luminescence; at 10 µM; active compounds read high. Background: ATP-based viability assays read luminescence as a measure of living cells.
As for `O=C(CSc1ccc2nnc(-c3ccc(F)cc3)n2n1)N1CCOCC1`, the viability increase is -2.97%.
With `COC(=O)CN1C(=O)COc2ccc(Cl)cc21`, the viability increase is -0.89%.
Consider `CCOC(=O)C1CCCN(C(=O)Cn2sc3nc(C)cc(C)c3c2=O)C1` (stereo not drawn), for which the viability increase was -8.04%.
In the case of `O=C(NCc1cccs1)c1cnc2sccn2c1=O`, the viability increase was 0.04%.
As for `COC(=O)c1cn(NC(=O)c2ccncc2)c(=O)c2ccccc12`, the viability increase is -1.43%.
The figure for `Cc1ccccc1C(=O)Nc1ccccc1` is -0.99%.
The figure for `CC(Oc1ccccc1F)C(=O)NCCN1CCCCC1` (stereo not drawn) is -0.4%.
Next, `O=C(Cn1cc2c(n1)CCCCC2)NC1CCCCCC1`: -3.6%; `COc1ccccc1OCCC(=O)OCC(=O)NC(=O)NC(C)(C)C`: -1.52%.
As for `COc1ccc(OC)c(NC(=O)C2CCCN2C(=O)C2CCC(C)CC2)c1` (stereo not drawn), the viability increase is -5.02%.
Take `Cc1ccc2oc(=O)c3cnn(CC(=O)NC4CCCCC4C)c3c2c1` (stereo not drawn): the viability increase was -2.9%.
As to `O=C(Nc1nc(-c2ccccn2)cs1)C1COc2ccccc2O1` (stereo not drawn), the viability increase is -0.68%.
As to `O=C(Nc1ccc(Cl)cc1)C1CC2CCCC(C1)C2=O` (stereo not drawn), the viability increase is 0.77%.
Consider `O=C(NCc1ccc2c(c1)OCO2)c1cnc2n(c1=O)CCS2`, for which the viability increase is -0.06%.
For `CC(C)(Oc1ccc(-c2ccco2)cc1)C(=O)O`, the viability increase was -0.38%.
With `Cc1cc(S(=O)(=O)N2CCN(Cc3ccccc3)CC2)c(C)s1`, the viability increase is -1.58%.
For the compound `c1ccc(CSc2nnc(-c3ccncc3)o2)cc1`, the viability increase was -2.83%.
For the compound `CC(=O)c1cccc(NC(=O)c2cnn3ccccc23)c1`, the viability increase is -2.54%.
